Most compounds without a hit are left out; they make up all but 7.3% or so of the library.
HCV inh – inhibitors of hepatitis C virus infection; Huh7.5.1 HCVcc-Cre infection, luciferase reporter, 44 h; 3.4% of 340,000 active; Potency, µM (highest dose often 41.8 µM), usual class: inhibitors; active = well fitted inhibition curve with a large enough effect; inconclusive = small, poorly fitted or top-dose-only effect, or another doubt; inactive = no such curve, though single readings can be large or run the other way
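Reporter virus HCVcc-Cre (~0.5 moi) infects cells exposed to compound; seeding density 1,000 cells/well with 4 h settling beforehand. Luminescence, 15 sec read, taken 44 h post-infection following a 15 min RT substrate incubation.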
HCMV antiviral – blocks human cytomegalovirus replication. 4.5% of 410,000 active. activity change, negative = inhibition, % at 57.5 µM. HFF cells, HCMV-luciferase reporter, 72 h; hits give low values; in the data active = activity change below about -60%; inconclusive = no clear call, values can overlap the other calls; inactive = above about -39%
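Cell-based, HFFs, 1000 cells/well, 16 h 37C; cpds in DMSO + HCMV-luc, MOI 1 PFU/cell; 72 h 37C; OneGlo luminescence after 5 min RT; norm. to buffer vs Salinomycin 10uM.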
FMDV antiviral – foot and mouth disease virus antiviral activity | FMDV antiviral cell-based qHTS | AID 1159524 | 1.2% of 410,000 active | Potency, µM (top dose mostly 57.9 µM), most hits filed as inhibitors; calls by dose curve; tested in HEK293T cells; note: read-out not given here; nearly all actives have a fitted effect of over 45% in size
VACV Venus inh – vaccinia inhibition (Venus reporter) | Vaccinia virus Venus reporter expression, fluorescence | Potency, µM (series often up to 36.5 µM), actives largely listed as inhibitors | 0.46% of 330,000 active | AID 720580; calls by dose curve; tested in A549 cells; note: nearly all actives have a fitted effect of over 30% in size
Vaccinia mCherry – inhibitors of vaccinia virus infection (mCherry reporter signal); Vaccinia virus mCherry reporter infection, fluorescence; Potency, µM (titrated, usually from 36.5 µM), actives largely listed as inhibitors; 0.63% of 310,000 active; AID 720579; calls by dose curve; tested in A549 cells; note: nearly all actives have a fitted effect of over 35% in size
A number is an active result; i = inactive; ? = inconclusive; nt = no result shown; + = active, no number; [ ] = dose if it differs, or a comment.

SMILES | HCV inh | HCMV antiviral | FMDV antiviral | VACV Venus inh | Vaccinia mCherry
COc1cc(CNC2CCCC2)cc(Cl)c1OCc1ccccc1F | 10µM | ? | nt | 16µM | ?
COC(=O)c1cc(C(=O)OCC(=O)N(C)C2CCS(=O)(=O)C2)cc([N+](=O)[O-])c1 (centres undefined) | i | i | i | i | i
Cc1ccc(-c2csc(NC(=O)C3CCN(S(=O)(=O)c4cccs4)CC3)n2)cc1 | 10µM | -79 | ? | i | ?
CCN(C(=O)CSc1nc2ccccc2n1Cc1ccc(C(=O)OC)cc1)c1ccccc1 | nt | i | i | i | i
CC(=O)c1c(C)[nH]c(C(=O)Nc2nccs2)c1C | 10µM | i | i | ? | i
O=c1oc2ccccc2cc1-c1csc(Nc2nc3c(F)cccc3s2)n1 | 12.6µM | i | 7.08µM | i | i
O=[N+]([O-])c1ccc(-c2cn3ccccc3n2)cc1 | i | -64.7 | i | nt | nt
CN(CCC#N)C(=O)CSc1ncnc2sc(-c3ccccc3)cc12 | ? | i | i | nt | nt
COc1cccc(CN2CCC3(CC2)c2ccccc2[C@@H](NC(=O)c2ccccc2)[C@@H]3O)c1O | nt | nt | i | i | i
O=C(CCl)N1CCN(S(=O)(=O)Cc2ccccc2)CC1 | ? | -76.2 | 28.2µM | nt | nt
COc1ccc(Nc2nc(Nc3ccc(OC)cc3OC)nc(N3CCOCC3)n2)c(OC)c1 | nt | i | i | i[7.34 µM] | i[7.34 µM]
CCOc1cc(CNCCO)cc(Br)c1OCc1cccs1 | 5.6µM | ? | ? | ? | i
CCOc1ccc(CNCc2c(C(=O)O)n(Cc3ccccc3F)c3cc(OC)ccc23)cc1 | nt | i | i | i | i
CCOC(=O)c1ccc(NC(=O)c2cccc(S(=O)(=O)N3c4ccccc4CC3C)c2)s1 (centres undefined) | ? | -69 | ? | ? | ?
Cc1nc2ccccc2nc1OCC(=O)NCc1ccc2c(c1)OCO2 | i | i | i | i | i
CCOC(=O)c1ccc(NC(=O)CSc2nc3cccnc3n2C)cc1 | ? | i | 16µM | ? | ?
CCOc1cc(NS(=O)(=O)CC)c(OCC)cc1NC(=O)c1ccco1 | ? | -77 | i | nt | nt
CCC(C)NC(=O)CN(c1ccc(OC)cc1)S(=O)(=O)c1ccccc1 (centres undefined) | i | i | i | i | i
Cc1ccccc1CN1C(=O)c2ccccc2Sc2ccc(C(=O)NC(C)c3ccccc3)cc21 (centres undefined) | nt | ? | i | i | i
COc1ccccc1CNC(=O)CSCc1cnn(-c2ccccc2)c1-n1cccc1 | ? | i | ? | nt | nt
Cc1nn(Cc2ccccc2)c(Cl)c1C(=O)OCC(=O)Nc1cccc2ccccc12 | i | i | i | i | i
CN1CCN(c2ncc3nc(CCc4ccccc4)c(=O)n(Cc4ccc(F)cc4)c3n2)CC1 | nt | nt | i | nt | nt
Cc1cccc2c(C(=O)N3CCN(c4ccccn4)CC3)cc(-c3cccc(Br)c3)nc12 | ? | ? | 25µM | nt | nt
CCN1CCN(c2ncnc3sc(C)c(-c4ccccc4)c23)CC1 | i | i | i | i | i
CCOC(=O)C1CCCN(C(=O)c2ccc3c(c2)N(Cc2cccc(Cl)c2)C(=O)c2ccccc2S3(=O)=O)C1 (centres undefined) | nt | -63 | i | i | i
SMILES | HCV inh | HCMV antiviral | FMDV antiviral | VACV Venus inh | Vaccinia mCherry
COc1ccc(-c2cc(C#N)nc(N3CCN(C)CC3)n2)cc1 | 13µM | i | i | i | i
Cc1cccc2cc(-c3ccccc3)c(-c3ccccc3)c[n+]12 | ? | -96.5 | ? | i | i
CCc1c(C)nc(SCC(=O)CC(=O)OC(C)C)c(C#N)c1C | i | i | i | i | i
O=C(O)c1cc(S(=O)(=O)N2CCN(C(=O)c3ccco3)CC2)c(Cl)cc1Cl | i | i | i | i | i
O=C(CN1C(=O)S/C(=C\c2ccccc2F)C1=O)NC1C=CS(=O)(=O)C1 (centres undefined) | i | -62.7 | i | nt | nt
Cc1ccc(-n2ncc(C(=O)NCCN3CCC(Cc4ccccc4)CC3)c2C2CCN(C(=O)OC(C)(C)C)CC2)cc1 | nt | + | i | 11µM | ?
COc1ccccc1-c1nnc(NC(=O)c2ccc(S(=O)(=O)N(C)C)cc2)o1 | i | i | i | ? | i
O=C(CCCn1c(=O)c2sccc2n(Cc2c(F)cccc2Cl)c1=O)NCc1ccccc1 | nt | i | i | i | i
CCCCCCCCNCCS(=O)(=O)NCCCCCCCC | 3.2µM | -102 | ? | i | i
Cc1ccccc1-c1cc2nc(NCCN3CCCC3)n(C)c(=O)c2s1 | nt | i | i | i | i
CCOC(=O)C1=C[C@@H](c2ccccc2)N(S(=O)(=O)c2ccc(C)cc2)[C@H]1c1cccc(Cl)c1 | nt | ? | i | i | i
Cc1ccc(C(=O)Nc2ccccc2C(=O)N2CCN(c3ccccc3)CC2)cc1 | i | i | i | i | i
COc1ccc2c(Sc3ccccc3)c(C(=O)NCc3cccc(OC)c3OC)[nH]c2c1 | nt | i | i | i | i
CC(=O)N1CCCc2cc(S(=O)(=O)N3CCCC(C(=O)Nc4cccc(Cl)c4C)C3)ccc21 (centres undefined) | nt | i | ? | i | i
Cc1sc2ncnc(N3CCC(C(=O)Nc4cc(C(F)(F)F)ccc4OCC(F)(F)F)CC3)c2c1C | 7.9µM | i | ? | nt | nt
CC(Sc1nnc(NC2CC2)s1)C(=O)Nc1ccc(N2CCOCC2)cc1 (centres undefined) | i | i | i | i | i
CCN1CCN(C(=O)Cn2ncc3c4ccccc4n(Cc4c(C)cc(C)cc4C)c3c2=O)CC1 | nt | -60.3 | i | i[7.34 µM] | i[7.34 µM]
CCc1ccc2c(c1)c(=O)c(C(=O)c1ccccc1)cn2CC(=O)Nc1ccc(C)c(Cl)c1 | nt | -69 | i | ? | ?
Clc1ccc(CN2CCCCCCC2)cc1Cl | i | i | i | i | i
Cc1ccccc1S(=O)Cc1ccc(C(=O)N2CCN(c3cccc(C)c3C)CC2)o1 (centres undefined) | nt | -84 | i | i | i
O=C(CSc1ccc2nnc(-c3cccnc3)n2n1)Nc1ccccc1C(F)(F)F | i | i | i | nt | nt
COCCNc1nc(-c2ccccc2Cl)nc2ccccc12 | nt | nt | i | nt | nt
COc1cc2c(cc1NC(=O)Cc1ccc(C)cc1)oc1ccccc12 | 10µM | i | i | nt | nt
CC1Cc2ccccc2N1S(=O)(=O)c1cccc(C(=O)N2CCN(c3ncccn3)CC2)c1 (centres undefined) | ? | -98 | ? | i | 1.6µM
CC(C)(C)c1ccc(/C=N/Nc2cccc(C(=O)O)c2)cc1 | i | i | 45µM | nt | nt
NC(=S)N/N=C/c1c[nH]c2ccc(OCc3ccccc3)cc12 | 12.6µM | nt | ? | nt | nt
CSCC[C@H](NC(=O)c1ccc(OCC2CCCO2)cc1)c1nc2ccccc2[nH]1 (some centres undefined) | i | i | i | i | i
CC1CCCCN1CCNC(=O)c1ccc2c(c1)N(Cc1cccc(Cl)c1)C(=O)c1ccccc1S2=O (centres undefined) | ? | i | i | ? | i
CCn1c2ccccc2c2cc(C3C(C#N)=C(N)Oc4n[nH]c(COC)c43)ccc21 (centres undefined) | ? | i | ? | i | i
COc1ccc(Cn2c(O)cc(=O)[nH]c2=O)cc1 | i | -88 | i | i | i

High-throughput results deposited in PubChem by National Center for Advancing Translational Sciences (NCATS).
